The sample as a whole holds a higher share of hits than the screen did.
Methyltransferases = Primary Screen for Target Class Profiling of Small Molecule Inhibitors of Methyltransferases; AID 1745853, 2022; purified enzyme, MTase-Glo SAH luminescence; stronger effect = lower value; 25,000 compounds, 3.9% hits; calls only at 40 µM; call rule not given here
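Each enzyme was assayed with SAM and its substrate. SAH formation detected by MTase-Glo luminescence; single-point 40 uM screen[…].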
Active calls of the source: *; i = inactive; + = active, no number; ! = not active in a repeat. % is scaled to controls: 0 for no effect and ±100 for the full control effect.

SMILES | Methyltransferases
Cc1cccc(CN2C(=O)c3cc4ccccc4n3CC2(C)C(=O)NCc2ccccc2)c1 (stereo not drawn) | i
CNCCCN1c2ccccc2CCc2ccccc21 | i
COC(=O)C1=CO[C@@H](O[C@@H]2O[C@H](CO)[C@@H](O)[C@H](O)[C@H]2O)[C@@H]2[C@@H](C(=O)OC)[C@@H](O)C(O)[C@H]12 (stereo partly drawn) | i
CC(C)=CCC[C@](C)(O[C@@H]1O[C@H](CO)[C@@H](O)[C@H](O)[C@H]1O)[C@H]1CC[C@]2(C)[C@@H]1[C@H](O)CC1[C@@]3(C)CC[C@H](O)C(C)(C)C3[C@@H](O[C@@H]3O[C@H](CO)[C@@H](O)[C@H](O)[C@H]3O[C@@H]3O[C@@H](C)[C@H](O)[C@@H](O)[C@H]3O)C[C@]12C (stereo partly drawn) | i
O=C1CN(Cc2ccc(-c3cc(F)cc(F)c3)cc2)CCN1c1cc(Cl)ncn1 | i
COCC(=O)N1CCC(C2CCN(C(=O)c3ccncc3)CC2)C1 (stereo not drawn) | i
O=C1CN(Cc2ccccc2F)S(=O)(=O)c2ccccc2N1Cc1ccc(Cl)cc1 | i
O=C(NC1CCCCC1)N1CCC(Cc2nc(-c3ccccc3)n[nH]2)C1 (stereo not drawn) | i
COC(=O)c1ncn2c1C(=O)N(CCC1=CCCCC1)C(C)(C(=O)NC1CCCCCC1)C2 (stereo not drawn) | i
CCOCC(O)Cn1cnc(-c2ccccc2)c1-c1cccc(OC)c1F (stereo not drawn) | i
O=C(CCc1nnc2n(Cc3ccc(F)cc3)c(=O)c3ccccc3n12)N1CCc2ccccc2C1 | i
CN(CC(=O)NCc1ccccc1)S(=O)(=O)c1ccc2[nH]c3c(c2c1)CCCC3 | i
CCCN(CCC)S(=O)(=O)c1ccc2[nH]c(=O)[nH]c2c1 | i
CC(C)N(CCCNC(=O)Nc1ccc(C(C)(C)C)cc1)C[C@H]1O[C@@H](n2cc(Br)c3c(N)ncnc32)[C@H](O)[C@@H]1O | +
Nc1nc(-n2cc(C(=O)O)c(=O)c3cc(F)c(N4CC(O)C4)c(Cl)c32)c(F)cc1F | +
COc1ccc(C[C@H](NC(=O)[C@@H]2C[C@H](NC(=O)Nc3ccc(F)cc3F)CN2C(=O)CC(C)(C)C)C(N)=O)cc1 | i
Cc1cccc(-c2n[nH]n3c2nc(=O)c2ccc(C(=O)NCCc4ccc(Cl)cc4)cc23)c1 | i
COc1ccc(NC(=O)CCc2nnc3n(Cc4ccc(C)cc4)c(=O)c4ccccc4n23)cc1OC | i
CC(C)Cn1c(=O)c2ccccc2n2c(SCC(=O)NCc3ccc(Cl)cc3)nnc12 | i
N#Cc1ccc2[nH]cc(CCCCN3CCN(c4ccc5oc(C(N)=O)cc5c4)CC3)c2c1 | +
CCCCCOc1ccc(C2SC(=O)NC2=O)cc1OCC (stereo not drawn) | i
COc1cc(OC)cc(N2C(=O)c3cc(C(C)(C)C)nn3CC2(C)C(=O)NC2CCCCCC2)c1 (stereo not drawn) | i
COc1nccnc1NC1CCN(C(=O)c2ccco2)CC1 | i
CN(C(=O)c1ccc2oc(Cc3ccc(Cl)cc3)nc2c1)[C@H]1COC[C@@H]1O | i
FC(F)(F)c1ccc(O[C@H]2COCCN(Cc3cccnc3)C2)nc1 | i
SMILES | Methyltransferases
COc1ccc(OC)c(S(=O)(=O)N2CCC3(CCC3OC)CC2)c1 (stereo not drawn) | i
CC(=O)N1CC2(CCCN2Cc2cccc(C(N)=O)c2)Cc2ccccc21 (stereo not drawn) | i
Cc1nn(C)c2c(=O)n(CC(=O)N3CCN(c4ccccn4)CC3)ccc12 | i
O=C(c1ccc(Cl)cc1)N1CCN(Cc2ccccc2-c2cccnc2)CC1 | i
COc1cccc2c1OCCCN(Cc1cn(-c3ccccc3)nn1)C2 | i
CN1CCC(c2c[nH]c3ccc(NC(=O)c4ccc(F)cc4)cc23)CC1 | +
COc1ccccc1NC(=O)c1sc(=S)n2c1[nH]c(=O)c1ccc(Cl)cc12 | i
COC(=O)c1ncn2c1C(=O)N(Cc1ccc(OC)cc1)C(C)(C(=O)NCCCOC(C)C)C2 (stereo not drawn) | i
C=C1C(=O)O[C@@H]2/C=C(\C)C(=O)/C=C/[C@](C)(O)C[C@@H](OC(=O)C(C)C)[C@@H]12 | +
COc1cc(N2CCC(N(C)C)CC2)ccc1Nc1ncc(Cl)c(Nc2ccccc2P(C)(C)=O)n1 | +
O=C(CCc1nnc2n(Cc3ccc(F)cc3)c(=O)c3ccccc3n12)NCc1ccc(Cl)cc1 | i
COc1ccc(C(=O)Nc2cnc(-c3ccc(Cl)cc3)nc2)cc1 | i
CCOCCCN1C(=O)c2cc3sc(CC)cc3n2CC1(C)C(=O)NC1CCCCC1 (stereo not drawn) | i
COCCNC(=O)C1CCC(=O)N1C1CCNCC1 (stereo not drawn) | i
CC(C)c1ccc(CC(=O)N2CCCc3ncc(C(=O)NCCc4c[nH]c5ccccc45)cc32)cc1 | i
CCCCCc1ccc(/C=C/C(=O)Nc2cc(Cl)ccc2C(=O)O)cc1 | +
Cc1ccc(N2C(=O)c3cc4ccccc4n3CC2(C)C(=O)NC2CCCC2)cc1 (stereo not drawn) | i

Screens from PubChem.
